# Activity calls are given as the source filed them. Rule for the calls: active = hit-call score of the fitted dose curve at least 0.9, where 1 is the maximum; inactive = score below 0.9.
# Key:
# Settings in all cases: mRNA level, 48 h; actives raise or lower the signal
# [1] = read-out: growth arrest and DNA damage 45 (GADD45A), GADD45A (gene 1647); assay: LTEA_HepaRG_GADD45A: Life Technologies and Expression Analysis (LTEA) Assay for growth arrest and DNA damage 45 (GADD45A) using HepaRG (AID 2283458)
# Outline: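 HepaRG, 48 h exposure, 8 conc. (top 100 uM, half-log steps), 0.5% DMSO vehicle, duplicates. Read-out: qRT-PCR mRNA level, housekeeping-normalized (ACTB/GAPDH/POLR2A). Curves fit bidirectionally vs DMSO baseline.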
# [2] = read-out: Forkhead box O3 (FOXO3), FOXO3 (gene 2309); assay: LTEA_HepaRG_FOXO3: Life Technologies and Expression Analysis (LTEA) Assay for Forkhead box O3 (FOXO3) using HepaRG (AID 2283459)
# Outline: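 Gene-expression endpoint: FOXO3 transcript level by qRT-PCR in HepaRG cultures treated 48 h with chemicals up to 100 uM (half-log, 0.5% DMSO vehicle).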
# [3] = read-out: ABC Transporter (ABCB1), ABCB1 (gene 5243); assay: LTEA_HepaRG_ABCB1: Life Technologies and Expression Analysis (LTEA) Assay for ABC Transporter (ABCB1) using HepaRG (AID 2283460)
# Outline: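 Human liver HepaRG line treated 48 h with up to 100 uM compound (eight half-log points, 0.5% DMSO); ABCB1 mRNA change fitted bidirectionally against DMSO controls.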
# [4] = read-out: growth arrest and DNA damage 45 (GADD45B), GADD45B (gene 4616); assay: LTEA_HepaRG_GADD45B: Life Technologies and Expression Analysis (LTEA) Assay for growth arrest and DNA damage 45 (GADD45B) using HepaRG (AID 2283461)
# Outline: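 qRT-PCR read-out (Fluidigm TaqMan, housekeeping-normalized) of mRNA change in human HepaRG cells after 48 h chemical exposure; 8-point curve, top 100 uM, half-log steps, 0.5% DMSO vehicle; gain or loss fitted relative to DMSO baseline.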
# [5] = read-out: ABC Transporter (ABCC3), ABCC3 (gene 8714); assay: LTEA_HepaRG_ABCC3: Life Technologies and Expression Analysis (LTEA) Assay for ABC Transporter (ABCC3) using HepaRG (AID 2283462)
# Outline: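 qRT-PCR read-out of ABCC3 transcript, normalized to three housekeeping genes (ACTB, GAPDH, POLR2A), after 48 h chemical exposure of human HepaRG cells. Eight half-log concentrations, highest 100 uM, in 0.5% DMSO; gain or loss fitted relative to DMSO baseline.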
# [6] = read-out: ABC Transporter (ABCB11), ABCB11 (gene 8647); assay: LTEA_HepaRG_ABCB11: Life Technologies and Expression Analysis (LTEA) Assay for ABC Transporter (ABCB11) using HepaRG (AID 2283463)
# Outline: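 Using HepaRG cultures held in 0.5% DMSO, chemicals were tested at half-log dilutions from 100 uM for 48 h. Induction or suppression of ABCB11 mRNA, normalized to ACTB, GAPDH and POLR2A, was fitted bidirectionally against vehicle.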
# [7] = read-out: ABC Transporter (ABCC2), ABCC2 (gene 1244); assay: LTEA_HepaRG_ABCC2: Life Technologies and Expression Analysis (LTEA) Assay for ABC Transporter (ABCC2) using HepaRG (AID 2283464)
# Outline: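 qRT-PCR (TaqMan, Fluidigm array) read-out of ABCC2 mRNA, normalized to three housekeeping genes. Differentiated HepaRG cells were treated 48 h in serum-free induction medium with 8-point half-log series from 100 uM in 0.5% DMSO; curves fitted bidirectionally relative to DMSO.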
# [8] = read-out: Broad substrate specificity ATP-binding cassette transporter ABCG2 (Homo sapiens) (UniProt Q9UNQ0); assay: LTEA_HepaRG_ABCG2: Life Technologies and Expression Analysis (LTEA) Assay for ABC Transporter (ABCG2) using HepaRG (AID 2283465)
# Outline: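 Gene expression of ABCG2 in HepaRG liver cells is quantified by qRT-PCR following 48 h exposure across an eight-point series topping at 100 uM. Values come from bidirectional fitting relative to DMSO vehicle.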
# [9] = read-out: ATP-citrate lyase (ACLY), ACLY (gene 47); assay: LTEA_HepaRG_ACLY: Life Technologies and Expression Analysis (LTEA) Assay for ATP-citrate lyase (ACLY) using HepaRG (AID 2283466)
# Outline: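 ACLY expression changes in human HepaRG liver cells are quantified by qRT-PCR after 48 h exposure to test chemicals (maximum 100 uM, half-log steps). Values are fitted in both directions relative to 0.5% DMSO vehicle.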
# [10] = read-out: Peroxisomal acyl-coenzyme A oxidase 1 (ACOX1) gene, ACOX1 (gene 51); assay: LTEA_HepaRG_ACOX1: Life Technologies and Expression Analysis (LTEA) Assay for Peroxisomal acyl-coenzyme A oxidase 1 (ACOX1) gene using HepaRG (AID 2283467)
# Outline: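 Human HepaRG hepatic cultures, 48 h treatment with test chemicals up to 100 uM. ACOX1 expression read by qRT-PCR relative to 0.5% DMSO vehicle.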
# [11] = read-out: Alkaline Phosphatase, Placental (ALPP) gene, ALPP (gene 250); assay: LTEA_HepaRG_ALPP: Life Technologies and Expression Analysis (LTEA) Assay for Alkaline Phosphatase, Placental (ALPP) gene using HepaRG (AID 2283468)
# Outline: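 qRT-PCR readout of ALPP mRNA (Fluidigm TaqMan), normalized to ACTB/GAPDH/POLR2A, after 48 h chemical exposure of HepaRG cells; 8-point half-log series, top 100 uM, 0.5% DMSO vehicle. Bidirectional curve fit versus DMSO baseline.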
# [12] = read-out: Bcl-2 (BAD) gene, BAD (gene 572); assay: LTEA_HepaRG_BAD: Life Technologies and Expression Analysis (LTEA) Assay for Bcl-2 (BAD) gene using HepaRG (AID 2283469)
# Outline: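 Activity values reflect up- or down-regulation of BAD mRNA in human HepaRG hepatic cells treated 48 h in serum-free medium, with eight-point half-log dosing capped at 100 uM and 0.5% DMSO vehicle.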
# [13] = read-out: Bcl-2 (BAX) gene, BAX (gene 581); assay: LTEA_HepaRG_BAX: Life Technologies and Expression Analysis (LTEA) Assay for Bcl-2 (BAX) gene using HepaRG (AID 2283470)
# Outline: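 qRT-PCR read-out of BAX mRNA, normalized to three housekeeping genes, after 48 h chemical exposure of human HepaRG cells in serum-free induction medium; eight-point half-log series, top 100 uM, 0.5% DMSO vehicle; bidirectional fit versus DMSO.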
# [14] = read-out: adenosine kinase (ADK) gene, ADK (gene 132); assay: LTEA_HepaRG_ADK: Life Technologies and Expression Analysis (LTEA) Assay for adenosine kinase (ADK) gene using HepaRG (AID 2283471)
# Outline: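 ADK expression quantified by qRT-PCR, normalised to three housekeeping genes, after 48 h exposure of HepaRG cells to eight concentrations (top 100 uM, half-log steps, duplicate, 0.5% DMSO). Up- or down-regulation fitted relative to vehicle.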
# [15] = read-out: Alpha-fetoprotein (AFP) gene, AFP (gene 174); assay: LTEA_HepaRG_AFP: Life Technologies and Expression Analysis (LTEA) Assay for Alpha-fetoprotein (AFP) gene using HepaRG (AID 2283472)
# Outline: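 qRT-PCR (Fluidigm TaqMan) readout of AFP transcript, normalized to three housekeeping genes, fitted bidirectionally against 0.5% DMSO baseline. HepaRG cells received chemicals for 48 h in serum-free induction medium, top concentration 100 uM, half-log steps.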
# BCL2L11 (gene 10018) = assay: LTEA_HepaRG_BCL2L11: Life Technologies and Expression Analysis (LTEA) Assay for Bcl-2 (BCL2L11) gene using HepaRG (AID 2283473)
# Outline: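 HepaRG, 48 h exposure, 8-pt half-log series from 100 uM in 0.5% DMSO, duplicates; qRT-PCR (Fluidigm TaqMan) for BCL2L11, housekeeping-normalized; bidirectional curve fit relative to DMSO baseline.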
# [16] = read-out: Apolipoprotein A-V (APOA5) gene, APOA5 (gene 116519); assay: LTEA_HepaRG_APOA5: Life Technologies and Expression Analysis (LTEA) Assay for Apolipoprotein A-V (APOA5) gene using HepaRG (AID 2283474)
# Outline: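 HepaRG, 48 h chemical exposure in serum-free induction medium, 8-pt half-log series (top 100 uM), 0.5% DMSO vehicle, duplicates. Readout: APOA5 mRNA by qRT-PCR, housekeeping-normalized; bidirectional fit vs DMSO baseline.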
# [17] = read-out: Apoptosis regulator Bcl-2 (Homo sapiens) (UniProt P10415); assay: LTEA_HepaRG_BCL2: Life Technologies and Expression Analysis (LTEA) Assay for Bcl-2 gene using HepaRG (AID 2283475)
# Outline: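 qRT-PCR read-out (Fluidigm TaqMan) of BCL2 transcript, normalised to three housekeeping genes, after 48 h chemical exposure of HepaRG cells; 8-point half-log series, top 100 uM, 0.5% DMSO vehicle. Gain or loss of signal fitted relative to DMSO baseline.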
# [18] = read-out: Bcl-2 (BID) gene, BID (gene 637); assay: LTEA_HepaRG_BID: Life Technologies and Expression Analysis (LTEA) Assay for Bcl-2 (BID) gene using HepaRG (AID 2283476)
# Outline: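 HepaRG, 48 h exposure, 8-pt half-log series, top 100 uM, 0.5% DMSO vehicle, duplicates. Readout: BID mRNA by TaqMan qRT-PCR; housekeeping-normalized; bidirectional curve fit vs DMSO baseline.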
# Caspase-3 (Homo sapiens) = Caspase-3 (Homo sapiens) (UniProt P42574); assay: LTEA_HepaRG_CASP3: Life Technologies and Expression Analysis (LTEA) Assay for cysteine-aspartic acid protease (CASP3) using HepaRG (AID 2283477)
# Chain of Caspase-3 (Homo sapiens) (P42574 whole entry, looked up): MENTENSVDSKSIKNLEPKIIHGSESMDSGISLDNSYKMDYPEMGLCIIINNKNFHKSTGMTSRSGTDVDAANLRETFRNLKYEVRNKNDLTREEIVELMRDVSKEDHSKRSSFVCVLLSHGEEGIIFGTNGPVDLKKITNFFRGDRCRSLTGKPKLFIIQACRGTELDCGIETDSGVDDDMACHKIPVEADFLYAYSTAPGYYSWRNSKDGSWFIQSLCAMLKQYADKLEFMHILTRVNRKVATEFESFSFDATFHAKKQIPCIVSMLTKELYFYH
# Outline: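 HepaRG, 48 h exposure, 8 conc. (top 100 uM, half-log steps, duplicate), 0.5% DMSO vehicle; qRT-PCR of CASP3 transcript, housekeeping-normalised (ACTB/GAPDH/POLR2A); bidirectional curve fit vs DMSO baseline.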
# Chain of Broad substrate specificity ATP-binding cassette transporter ABCG2 (Homo sapiens) (Q9UNQ0 whole entry, looked up): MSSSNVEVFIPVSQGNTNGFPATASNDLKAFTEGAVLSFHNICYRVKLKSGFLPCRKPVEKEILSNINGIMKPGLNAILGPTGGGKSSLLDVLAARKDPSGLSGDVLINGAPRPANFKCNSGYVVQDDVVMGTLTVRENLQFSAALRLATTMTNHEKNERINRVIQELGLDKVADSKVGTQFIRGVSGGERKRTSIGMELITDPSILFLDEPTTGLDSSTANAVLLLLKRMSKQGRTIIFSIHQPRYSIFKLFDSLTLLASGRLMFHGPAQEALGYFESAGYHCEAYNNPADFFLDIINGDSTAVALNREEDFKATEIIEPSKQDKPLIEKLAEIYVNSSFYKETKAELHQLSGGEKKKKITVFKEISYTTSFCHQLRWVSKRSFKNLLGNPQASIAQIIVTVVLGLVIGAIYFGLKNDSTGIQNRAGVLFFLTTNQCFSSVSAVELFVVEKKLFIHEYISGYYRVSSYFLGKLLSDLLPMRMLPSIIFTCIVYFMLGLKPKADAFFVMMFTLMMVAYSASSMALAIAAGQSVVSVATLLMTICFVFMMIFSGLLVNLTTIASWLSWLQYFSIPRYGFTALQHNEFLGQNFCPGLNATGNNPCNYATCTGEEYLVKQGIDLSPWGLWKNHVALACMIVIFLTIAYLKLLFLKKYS
# Chain of Apoptosis regulator Bcl-2 (Homo sapiens) (P10415 whole entry, looked up): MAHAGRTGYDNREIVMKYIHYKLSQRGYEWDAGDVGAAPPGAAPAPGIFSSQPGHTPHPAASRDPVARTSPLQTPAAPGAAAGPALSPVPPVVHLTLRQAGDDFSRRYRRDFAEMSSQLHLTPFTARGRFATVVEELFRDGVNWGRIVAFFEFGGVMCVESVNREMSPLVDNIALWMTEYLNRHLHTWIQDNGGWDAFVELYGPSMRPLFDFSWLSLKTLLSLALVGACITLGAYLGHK
smiles,measurement,setting,value
O=C(c1ccc(OCCN2CCCCC2)cc1)c1c(-c2ccc(O)cc2)sc2cc(O)ccc12,outcome,[1],inactive
same,outcome,[2],inactive
same,AC50,[3],72.7 µM (active)
same,AC50,[4],92.8 µM (active)
same,AC50,[5],50 µM (active)
same,AC50,[6],7.18 µM (active)
same,AC50,[7],84.8 µM (active)
same,outcome,[8],inactive
same,outcome,[9],inactive
same,AC50,[10],68.6 µM (active)
same,outcome,[11],inactive
same,outcome,[12],inactive
same,outcome,[13],inactive
same,AC50,[14],67.7 µM (active)
same,outcome,[15],inactive
same,outcome,BCL2L11 (gene 10018),inactive
same,outcome,[16],inactive
same,outcome,[17],inactive
same,outcome,[18],inactive
same,outcome,Caspase-3 (Homo sapiens),inactive
C#C[C@]1(O)CC[C@H]2[C@@H]3CCc4cc(O)ccc4[C@H]3CC[C@@]21C,outcome,[1],inactive
same,outcome,[2],inactive
same,outcome,[3],inactive
same,outcome,[4],inactive
same,outcome,[5],inactive
same,outcome,[6],inactive
same,outcome,[7],inactive
same,outcome,[8],inactive
same,outcome,[9],inactive
same,outcome,[10],inactive
same,outcome,[11],inactive
same,outcome,[12],inactive
same,outcome,[13],inactive
same,outcome,[14],inactive
same,outcome,[15],inactive
same,outcome,[16],inactive
same,outcome,[17],inactive
same,outcome,[18],inactive
same,outcome,Caspase-3 (Homo sapiens),inactive
C[C@]12CC[C@@H]3c4ccc(O)cc4CC[C@H]3[C@@H]1CC[C@@H]2O,outcome,[1],inactive
same,outcome,[2],inactive
same,AC50,[3],6.57 µM (active)
same,outcome,[4],inactive
same,outcome,[5],inactive
same,AC50,[6],50 µM (active)
same,AC50,[7],41.2 µM (active)
same,AC50,[8],3.03 µM (active)
same,outcome,[9],inactive
same,outcome,[10],inactive
same,outcome,[11],inactive
same,outcome,[12],inactive
same,outcome,[13],inactive
same,outcome,[14],inactive
same,AC50,[15],50 µM (active)
same,outcome,BCL2L11 (gene 10018),inactive
same,AC50,[16],68 µM (active)
same,outcome,[17],inactive
same,outcome,[18],inactive
same,outcome,Caspase-3 (Homo sapiens),inactive
CCCCOCCOCCO,outcome,[1],inactive
same,outcome,[2],inactive
same,outcome,[3],inactive
same,outcome,[4],inactive
same,outcome,[5],inactive
same,outcome,[6],inactive
same,outcome,[7],inactive
same,outcome,[8],inactive
same,outcome,[9],inactive
same,outcome,[10],inactive
same,outcome,[11],inactive
same,outcome,[12],inactive
same,outcome,[13],inactive
same,outcome,[14],inactive
same,outcome,[15],inactive
same,outcome,BCL2L11 (gene 10018),inactive
same,outcome,[16],inactive
same,outcome,[17],inactive
same,outcome,[18],inactive
same,outcome,Caspase-3 (Homo sapiens),inactive

# Source: PubChem BioAssay (EPA / NIEHS)
